PubChem BioAssay (NCI)
The panel holds about 79,000 compounds, 15% with a hit somewhere; the sample as a whole holds those more often. Unmarked numbers belong to inactive results. Calls of active or inactive are those of the source. No stated cut-off is given here; in the data, active means growth inhibition above about 70%; inactive means the rest.

Assay: NCI Yeast Anticancer Drug Screen. Data for the bub3 strain (AID 167)
Settings: S. cerevisiae bub3 mutant strain, stronger effect = higher value
Protocol: Growth inhibition of yeast strains with defined genetic alterations is measured as a screen for potential anti-cancer activity. Selected strains with alterations in DNA damage repair or cell cycle control were exposed to compounds and growth inhibition was measured relative to vehicle treated controls. The strain used in this assay is bub3

[1] = at 5.0 µM (retest, dose inferred, filed as 0.5)
[2] = at 50.0 µM (retest, dose inferred, filed as 5.0)

Compound: c1ccc([P+](CCN2Cc3ccccc3C2)(c2ccccc2)c2ccccc2)cc1
- growth inhibition (at 1.2 µM): 7%
- growth inhibition (at 3.7 µM): 39%
- growth inhibition [1]: 21%
- growth inhibition (at 11.0 µM): 31%
- growth inhibition (at 33.0 µM): 64%
- growth inhibition [2]: 98% (active)
- growth inhibition (at 50.0 µM): 79.1% (active)
- growth inhibition (at 100.0 µM): 94% (active)

Compound: CCCCCCCCCCCCOCCOCCOCC(N)=O
- growth inhibition (at 1.2 µM): -6%
- growth inhibition (at 3.7 µM): 1%
- growth inhibition [1]: 21%
- growth inhibition (at 11.0 µM): -13%
- growth inhibition (at 33.0 µM): 97% (active)
- growth inhibition [2]: 97% (active)
- growth inhibition (at 50.0 µM): 91.5% (active)
- growth inhibition (at 100.0 µM): 94% (active)

Compound: O=[N+]([O-])c1ccc2[nH]c3c(-c4ccccc4)nccc3c2c1
- growth inhibition (at 1.2 µM): 10%
- growth inhibition (at 3.7 µM): 90% (active)
- growth inhibition [1]: 52%
- growth inhibition (at 11.0 µM): 96% (active)
- growth inhibition (at 33.0 µM): 97% (active)
- growth inhibition [2]: 97% (active)
- growth inhibition (at 50.0 µM): 98.8% (active)
- growth inhibition (at 100.0 µM): 96% (active)

Compound: O=C(/C(=C/c1ccc(O)cc1)c1ccccc1)c1ccccc1
- growth inhibition (at 1.2 µM): 22%
- growth inhibition (at 3.7 µM): 12%
- growth inhibition [1]: 2%
- growth inhibition (at 11.0 µM): 82% (active)
- growth inhibition (at 33.0 µM): 99% (active)
- growth inhibition [2]: 98% (active)
- growth inhibition (at 50.0 µM): 91.3% (active)
- growth inhibition (at 100.0 µM): 90% (active)

Compound: CCC(=O)C1=C(O)c2cc(OC)ccc2CC1C(=O)OC (stereo not given)
- growth inhibition (at 1.2 µM): -7%
- growth inhibition (at 3.7 µM): -8%
- growth inhibition [1]: 7%
- growth inhibition (at 11.0 µM): -9%
- growth inhibition (at 33.0 µM): 2%
- growth inhibition [2]: 78% (active)
- growth inhibition (at 50.0 µM): 38.9%
- growth inhibition (at 100.0 µM): 15%
